Screening data: PubChem, National Center for Advancing Translational Sciences (NCATS)
Hits are enriched below; roughly 19% of the tested compounds scored in any of these assays.
DT40 TDP1 CPT: DT40-hTDP1 cell growth loss with CPT. chicken DT40 Tdp1-/-;hTDP1 cells + 20 nM CPT, ATP luminescence, 48 h. Potency, µM (doses to about 46.2 µM), without a hit: top-dose activity change, negative = growth inhibition, actives largely listed as inhibitors. actives 12% (n = 420,000); further: potency means the concentration at half of the fitted maximal effect; on the % scale 0 is the no-effect control and ±100 the full control effect; nearly all actives have a fitted effect of over 55% in size
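Chicken DT40 Tdp1-/- cells complemented with human TDP1, 400 cells/well, exposed to compounds plus 20 nM camptothecin for at least 48 h at 37 C; viability read as ATP content by CellTiter-Glo luminescence.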
IL1B secr inh: inflammasome signaling inhibition, IL-1 beta readout | THP-1 LPS/ATP IL-1B secretion, AlphaLISA, 16 h; active compounds read low | activity change, % at 57.5 µM | actives 4.7% (n = 360,000) | AID 743279; in the data active means activity change below about -50%; inconclusive means mostly about -30% to -49%; further: on the % scale 0 is the no-effect control and ±100 the full control effect
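Secreted IL-1B measured by AlphaLISA bead assay after 16 h compound exposure of THP-1 cells; compounds (final up to 57.5 uM) added 1 h before LPS (250 ng/mL) and ATP (1.25 mM) stimulation; lower signal means less secretion.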
BCR signal inh: blocks chronic active B-cell receptor signaling; actives 0.05% (n = 340,000); Potency, µM (titrated, usually from 46.1 µM), without a hit: at the highest dose activity change, negative = inhibition, usual class: inhibitors; ABC-DLBCL IkBa-CBG/CBR reporter, luminescence ratio, 4 h; active means well fitted inhibition curve with a large enough effect in the signal ratio, with a control signal flat, not every such curve was filed as active; inconclusive means small, poorly fitted or top-dose-only effect, or effect the other way, or a change in a side signal; the % refers to the signal ratio;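 further: potency means the concentration at half of the fitted maximal effect; plate controls were basal doxycycline-induced cells for no effect and cells given 10 µM MG132 for full effect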
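Compounds up to 46 uM were incubated four hours with TMD8 cells whose green CBG68 luciferase is fused to IkappaBalpha; red CBR luminescence normalised the signal, and concentration-effect curves were fitted to fusion, red and ratio data.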
TDP1 cell noCPT: qHTS for Inhibitors of human tyrosyl-DNA phosphodiesterase 1 (TDP1): qHTS in cells in absence of CPT; DT40 Tdp1-/- hTDP1 cells, no CPT, ATP luminescence, 48 h; Potency, µM (top dose mostly 46.2 µM), inactives show top-dose activity change, negative = growth inhibition, usual class: inhibitors; actives 15% (n = 420,000); AID 686978, 2013; further: potency means the concentration at half of the fitted maximal effect; on the % scale 0 is the no-effect control and ±100 the full control effect; nearly all actives have a fitted effect of over 55% in size
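Chicken DT40 Tdp1-/- cells stably complemented with human TDP1 were seeded at 400 cells/well with DMSO in place of 20 nM camptothecin. After compound pinning, cells grew at least 48 hr at 37 °C; viability read by CellTiter-Glo luminescence.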
SW480 rereplic: induces DNA re-replication in SW480 colon adenocarcinoma cells | SW480 DNA re-replication, Hoechst DNA content imaging, 48 h | Potency, µM (highest dose often 46.1 µM), for the others: at the top dose re-replication activation, hits mostly activators | actives 1.8% (n = 340,000) | AID 624297; further: potency means the concentration at half of the fitted maximal effect; % of control where 0% means no effect; nearly all actives have a fitted effect of over 55% in size
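Cells (250 per well) received 23 nL compound or DMSO by pin tool and were kept 48 hr at 37 C, 5% CO2. Nuclei were then stained with Hoechst for 40 min and scanned for DNA content.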
MCF10A rerep: inducers of DNA re-replication in MCF 10A breast cells; Potency, µM (doses to about 46.1 µM), without a hit: top-dose activity, positive = re-replication, most hits filed as activators; actives 2.9% (n = 350,000); MCF 10A DNA re-replication, Hoechst nuclear intensity, 48 h; AID 624296; further: potency means the concentration at half of the fitted maximal effect; % of control where 0% means no effect; nearly all actives have a fitted effect of over 50% in size
Starred values were filed as active, the others as inactive; ? = inconclusive; · = not tested or not shown; ! = repeats disagree; [ ] = remark or other dose. Unless noted, the call rests on the fitted dose curve; in most records, active means well fitted curve in the direction sought with a large enough effect; inconclusive means small, poorly fitted or top-dose-only effect, or another doubt; inactive means no such curve, though single readings can be large; an effect the other way counts as inactive or inconclusive.

SMILES | DT40 TDP1 CPT | IL1B secr inh | BCR signal inh | TDP1 cell noCPT | SW480 rereplic | MCF10A rerep
O=c1c(-c2cccc(F)c2)nc2cncnc2n1Cc1ccccc1Cl | -4% | · | · | -14% | · | ·
Cc1cc(N2CCCC2)nc2ccc(NC(=S)NCCCOC(C)C)cc12 | ? | -11 | 3% | ? | ? | ?
COc1ccc(C#Cc2ccc3c(c2)c(=O)c2ccccc2n3C)cc1 | ? | 59 | ? | 18µM* | -4% | ?
CCOC(=O)Cn1c(CN2CCN(C(c3ccccc3)c3ccccc3)CC2)nc2c1c(=O)n(C)c(=O)n2C | ? | 32 | -14% | 23µM* | 3% | 17%
Nc1ccc(S(=O)(=O)NC2(C(F)(F)F)NC(=O)N(Cc3ccccc3)C2=O)cc1 (stereo not drawn) | 9% | 15 | 3% | 13% | 3% | -1%
CCOC(=O)c1cc(-c2ccccc2)n(CCC(=O)NCCc2ccccc2)c1C | 21µM* | · | 9% | 16µM* | · | ·
O=C(C[n+]1cccc(/C=N/O)c1)N1CCCc2ccccc21 | -5% | 13 | -2% | 6% | -11% | 9%
CC(NC(=O)C1CC1)C(c1cccs1)N1CCOCC1 (stereo not drawn) | -10% | -9 | 2% | 5% | 21% | 0%
COc1ccc(CNC(=O)CN2C(=O)NC(c3ccccc3)(c3ccccc3)C2=O)cc1 | ? | -17 | -9% | -30% | -1% | -2%
OC(c1ccccc1)c1ncc(-c2cccc(F)c2)[nH]1 (stereo not drawn) | -5% | 15 | · | -15% | · | ·
COc1c(C)cc(C(=O)C2CCCN(C(=O)CCCn3cncn3)C2)cc1C (stereo not drawn) | -12% | 39 | -2% | -4% | -5% | -5%
O=C(CSc1n[nH]c(-c2ccccc2)n1)c1ccccc1 | ? | 9 | ? | ? | -14% | 0%
COC(=O)Cc1c[nH]c2cccc(OCC(O)CN(Cc3ccc([N+](=O)[O-])cc3)C(C)(C)C)c12 (stereo not drawn) | ? | -7 | ? | 18µM* | 8% | 8%
OC1(c2ccc(Cl)cc2)CCN(Cc2cn[nH]c2-c2ccc(F)cc2)CC1 | 13µM* | ? | -18% | 4.1µM* | 3% | 1%
O=S(=O)(NCCN1CCOCC1)c1cc(Cl)ccc1Cl | -19% | 16 | 0% | -19% | -5% | 3%
COc1ccc(-n2ccn(CC(=O)Nc3ccc(C)cc3C)c(=O)c2=O)cc1 | 15% | · | · | 4% | · | ·
CCO[C@@H]1OC(C(=O)N2CCCCCCC2)=C[C@H](c2cn(C(C)=O)c3ccccc23)[C@H]1CCCO | 16µM* | -53* | 4% | ? | 20%[9.22 µM] | ?
CN1C(=O)c2cccc3c(S(=O)(=O)N4CCCC4C(=O)O)ccc1c23 (stereo not drawn) | -19% | -5 | 2% | -15% | 0% | 4%
CCCCCn1c(C)c2c(OCC)cccc(=O)c2c1C | 23µM* | -2 | ? | ? | -1% | 1%
COc1ccccc1OCCNC(=O)c1ccccc1C | -15% | -21 | -5% | -8% | -4% | -1%
COc1ccc2oc(=Nc3ccccc3)c(-c3nc4ccccc4[nH]3)cc2c1 | 10µM* | -1 | ? | ? | -71% | ?
CC1C(=O)N2CCCc3cc(NC(=O)C(=O)NCCc4ccc(F)cc4)cc1c32 (stereo not drawn) | ? | 13 | ? | ? | ? | ?
CCOC(=O)c1cnc(SSc2ncc(C(=O)OCC)c(N)n2)nc1N | 23µM* | 0 | 0% | 15µM* | -3% | 5%
Nc1cccc2c1C(=O)N(CC(=O)NC13CC4CC(CC(C4)C1)C3)C2=O | -8% | 27 | 7% | -2% | ? | ?
O=C(c1csnn1)N1CCC2(CCCN(Cc3cc(C(F)(F)F)cc(C(F)(F)F)c3)C2)CC1 | 5% | · | · | -4% | · | ·
SMILES | DT40 TDP1 CPT | IL1B secr inh | BCR signal inh | TDP1 cell noCPT | SW480 rereplic | MCF10A rerep
COc1ccc(NC(=O)CN2c3cccc4cccc(c34)S2(=O)=O)cc1OC | ? | 25 | · | 7.3µM* | · | ·
CCCCn1c(CN2CCN(c3cccc(Cl)c3)CC2)nc2c1c(=O)[nH]c(=O)n2C | 3.3µM* | 39 | ? | 3.3µM* | 5.8µM* | ?
CCOC(=O)c1sc(SCC(=O)Nc2ccc(N(C)C)cc2)nc1N | -6% | -67* | ? | -22% | 7% | -2%
COC(=O)c1cccc(CC2(C)C(=O)Nc3ccc(OC(F)(F)F)cc32)c1 (stereo not drawn) | ? | 12 | · | ? | · | ·
Cc1ccc2c(C(=O)CN3CCSCC3)c(C)[nH]c2c1 | 16µM* | -11 | ? | ? | 2% | -1%
CC1=C(C(=O)N2CCCCCC2)CC(CC(=O)NC2CC2)C(=O)N1Cc1ccccc1 (stereo not drawn) | 3% | -20 | · | 2% | · | ·
Cc1ccc(-c2nc3ccccc3c(=O)n2O)cc1 | 20% | -8 | 0% | -8% | 3% | 17%
Cc1cc(=O)oc2c(C)c(OCC(=O)NC3CC(C)(C)NC(C)(C)C3)ccc12 | 39% | -23 | -13% | -2% | ? | -9%
Cc1nc2ccccc2n1Cc1ccccc1 | 16µM* | 53 | -1% | ? | -3% | -1%
CC(C)(C)c1ccc(C(=O)N2CCC(C(=O)NCCC3=CCCCC3)CC2)cc1 | ? | -4 | -3% | 18µM* | 13% | ?
CC(=O)c1cccc(NC(=O)CCc2c(C)nc3c(-c4ccc(F)cc4)c(C)nn3c2C)c1 | 2.6µM* | · | · | ? | · | ·
O=C(Nc1cccc(Cl)c1)Nc1ccnc(-c2cccnc2)n1 | ? | 48 | ? | 21µM* | 7% | -1%
Cc1ccc(CNC(=O)C2CCN(S(=O)(=O)c3cc(-c4noc(C)n4)ccc3C)CC2)cc1 | 4.6µM* | · | ? | 2.6µM* | · | ·
COCCCNC(=O)Cn1cnc2sc(C)c(S(=O)(=O)N3CCC(C)CC3)c2c1=O | -15% | · | · | -16% | · | ·
COc1ccc2c(c1)C(C)=CC(C)(C)N2S(=O)(=O)c1ccc(NC(C)=O)cc1 | 5.8µM* | 67 | 4.5µM* | 2.3µM* | 1.5µM* | ?
CS(=O)(=O)N1N=C(c2ccc(Br)cc2)CC1c1cccs1 (stereo not drawn) | 21µM* | -22 | ? | 26µM* | 4% | ?
O=C1/C(=C/c2ccccc2)SC(=S)N1CCCC(=O)N1CCCCC1CCO (stereo not drawn) | ? | -59* | ? | ? | 15% | 10%
